Screening data from PubChem BioAssay.
TNAP act DEA: activators of human TNAP at intermediate phosphate acceptor. activation factor at 20 µM. purified TNAP, CDP-star luminescence, 100 mM DEA, 30 min; active compounds read high; scale: 0 levamisole-inhibited, 1 vehicle-only enzyme. P05186. 64,000 tested, under 10 active;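 active = activation factor of at least 2 at 20 µM, relative to controls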
HePTP inhibitor: human HePTP phosphatase inhibition; recombinant HePTP phosphatase activity, OD absorbance; inhibition, % at 20 µM; 110,000 compounds, 0.64% hits; in the data active = inhibition above about 50%; inconclusive = no clear call, values can overlap the other calls
Hsp90 block: displaces geldanamycin probe from tumor Hsp90; P07900; inhibition, % at 30 µM; NCI-N417 lysate Hsp90, Cy3B-geldanamycin FP displacement; 64,000 compounds, 0.35% hits;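 active = inhibition above 50%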
PLAP act: human PLAP activation | P05187 | purified PLAP enzyme, luminescent substrate read-out; active compounds read high | activation fold at 20 µM | 96,000 compounds, 1.2% hits | AID 696; in the data active = activation fold above about 2
Target sequence (P05187 whole entry, looked up): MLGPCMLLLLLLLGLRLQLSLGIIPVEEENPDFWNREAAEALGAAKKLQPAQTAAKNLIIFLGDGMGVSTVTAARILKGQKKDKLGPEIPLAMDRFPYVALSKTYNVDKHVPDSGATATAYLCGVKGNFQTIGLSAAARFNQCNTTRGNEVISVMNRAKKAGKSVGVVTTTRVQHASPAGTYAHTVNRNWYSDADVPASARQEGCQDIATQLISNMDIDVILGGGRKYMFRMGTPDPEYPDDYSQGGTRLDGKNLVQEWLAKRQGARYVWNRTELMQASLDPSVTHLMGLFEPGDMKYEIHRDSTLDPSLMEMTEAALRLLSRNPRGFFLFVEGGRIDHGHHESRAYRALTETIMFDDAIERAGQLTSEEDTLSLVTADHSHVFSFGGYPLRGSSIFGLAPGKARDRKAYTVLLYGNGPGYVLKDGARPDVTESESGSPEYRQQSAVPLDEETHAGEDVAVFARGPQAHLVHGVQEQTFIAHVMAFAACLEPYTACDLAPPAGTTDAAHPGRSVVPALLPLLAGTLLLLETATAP
Cdc25B block: inhibitors of human Cdc25B phosphatase; recombinant Cdc25B, OMFP fluorescence Ex485/Em525; 65,000 compounds, 0.1% hits; AID 368; inhibition, %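 (compounds tested at 10 µM final in the well)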; in the data active = inhibition above about 50%
DUSP1 inh: human dual specificity phosphatase 1 inhibition | P28562 | recombinant MKP-1, OMFP hydrolysis fluorescence | inhibition, %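 (compounds tested at a single concentration somewhere between 10 and 100 µM)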 | 65,000 compounds, 0.15% hits;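 active = inhibition above about 50%, limit read from the data; inconclusive = inhibition over screen mean plus 3 SD, below that limit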
Redox 05 DTT: counter-screen for Cdc25B probes: redox cycling H2O2 in 0.5 mM DTT; shares compounds with Cdc25B block; cell-free redox cycling H2O2 generation; EC50, µM; 30 compounds, 50% hits; AID 682; in the data active = EC50 below about 30 µM
Redox H2O2 1DTT: redox cycling H2O2 generation, Cdc25B counter-screen. AID 683. 30 tested, under 10 active. shares compounds with Cdc25B block. cell-free redox cycling H2O2 generation, 1 mM DTT. EC50, µM; in the data active = EC50 below about 50 µM
Redox H2O2: redox cycling H2O2 generation, MKP probe counter-screen; shares compounds with DUSP1 inh; DTT, phenol red/HRP; EC50, µM; 60 tested, under 10 active; call rule not given here
Of the large screens only hits and unclear results are named; the others gave an inactive call (follow-up assays come after a bar, where shown). Hits are enriched below; roughly 1.5% of the tested compounds scored in any of these assays.

C[C@]12CCCCC1CCC1C2CC[C@@]2(C)C1CC[C@@]2(O)CC#N (some centres undefined)	none (no result: TNAP act DEA, Hsp90 block, PLAP act, Cdc25B block, DUSP1 inh)
CCCCCCn1c(O)c(C=NC2CCCCC2N)c(=O)[nH]c1=O (centres undefined)	none
COc1cc(/C=C2/C(=O)NC(=O)N(c3ccccc3)C2=O)cc(Cl)c1O	none (no result: TNAP act DEA, Hsp90 block, PLAP act, Cdc25B block, DUSP1 inh)
Cc1ccc(-n2c(/C=C3/C(=O)Nc4ccc(Br)cc43)nc3ccccc3c2=O)cc1	none (no result: TNAP act DEA, Hsp90 block, PLAP act, Cdc25B block, DUSP1 inh)
COc1ccccc1CCNC1CCC(C(C)(C)C)CC1 (centres undefined)	none (no result: TNAP act DEA, HePTP inhibitor, Hsp90 block, Cdc25B block, DUSP1 inh)
CCN1CCN(C(=O)COc2ccc3c(c2)C(=O)CC2(CCN(C(C)=O)CC2)O3)CC1	PLAP act 2.7 (no result: TNAP act DEA, HePTP inhibitor, Hsp90 block, Cdc25B block, DUSP1 inh)
CN1C(=O)NC(=O)/C(=C/c2ccc(Br)o2)C1=O	HePTP inhibitor 76 (no result: TNAP act DEA, Hsp90 block, PLAP act, Cdc25B block, DUSP1 inh)
CCCCn1c(O)c(C=NC2CCCCC2N)c(=O)[nH]c1=O (centres undefined)	none
COc1ccc(OC)c(CN2CCN(C(=O)COc3ccccc3)CC2)c1	none (no result: TNAP act DEA, Hsp90 block, PLAP act, Cdc25B block, DUSP1 inh)
COc1ccc(N2C(=O)NC(=O)/C(=C/c3ccc(SC)cc3)C2=O)cc1	none (no result: TNAP act DEA, Hsp90 block, PLAP act, Cdc25B block, DUSP1 inh)
CCC(N)C(=O)c1c(C)cc(C)cc1C (centres undefined)	none (no result: TNAP act DEA, Hsp90 block, PLAP act, Cdc25B block, DUSP1 inh)
N#CC(C#N)=Cc1ccc(Sc2ccccc2)o1	none (no result: TNAP act DEA, Hsp90 block, PLAP act, Cdc25B block, DUSP1 inh)
Cc1ccc(C)n1-c1ccc(N2CCNCC2)c([N+](=O)[O-])c1	none (no result: TNAP act DEA, Hsp90 block, PLAP act, Cdc25B block, DUSP1 inh)
c1ccc2[nH]c(CCNC3CCCCC3)nc2c1	PLAP act 2.7
CCOc1ccc(N2C(=O)/C(=C/c3ccc(Br)o3)C(=O)NC2=S)cc1	HePTP inhibitor 101 (no result: TNAP act DEA, Hsp90 block, PLAP act, Cdc25B block, DUSP1 inh)
CN1C(=O)NC(=O)/C(=C/c2ccc(-c3ccc([N+](=O)[O-])cc3)o2)C1=O	none (no result: TNAP act DEA, Hsp90 block, PLAP act, Cdc25B block, DUSP1 inh)
CCOC(=O)c1c(/N=C/c2c(O)n(-c3ccccc3F)c(=S)[nH]c2=O)sc2c1CCCC2	none (no result: TNAP act DEA, HePTP inhibitor, Hsp90 block, Cdc25B block, DUSP1 inh)
O=C1NC(=O)N(c2cccc(Br)c2)C(=O)/C1=C/c1ccco1	HePTP inhibitor 102 (no result: TNAP act DEA, Hsp90 block, PLAP act, Cdc25B block, DUSP1 inh)
CCCCNC(=O)c1c(N)n(CCCOC)c2nc3ccccc3nc12	none | Redox H2O2 inactive
NC1CCc2cc(O)c(O)cc2C1 (centres undefined)	Hsp90 block 53 (no result: TNAP act DEA, HePTP inhibitor, PLAP act, Cdc25B block, DUSP1 inh)
Cc1cc(OCC(=O)c2ccc(F)cc2)c2c3c(c(=O)oc2c1)CCCC3	none (no result: TNAP act DEA, Hsp90 block, PLAP act, Cdc25B block, DUSP1 inh)
Cc1ccc(-n2c(O)c(C=NC3CCCCC3N)c(=O)[nH]c2=O)cc1C (centres undefined)	PLAP act 2.2
CN(N=O)c1cc(O)ccc1O	Hsp90 block 99 (no result: TNAP act DEA, HePTP inhibitor, PLAP act, Cdc25B block, DUSP1 inh)
NC1CCCCC1N=Cc1c(O)n(Cc2ccc(F)cc2)c(=O)[nH]c1=O (centres undefined)	PLAP act 2.8
O=C(CF)NC(=C(Cl)Cl)P(=O)(c1ccccc1)c1ccccc1	HePTP inhibitor 103 (no result: TNAP act DEA, Hsp90 block, PLAP act, Cdc25B block, DUSP1 inh)
O=c1[nH]c(=S)n(-c2ccccc2F)c(O)c1C=C1C=CC=N1	HePTP inhibitor 103 (no result: TNAP act DEA, Hsp90 block, PLAP act, Cdc25B block, DUSP1 inh)
O=c1[nH]c(=O)n(CCC2=CCCCC2)c(O)c1C=NCCCn1ccnc1	PLAP act 2.1
Cc1cccc(-n2c(/C=C\c3ccc(Br)cc3)nc3ccccc3c2=O)c1	none (no result: TNAP act DEA, Hsp90 block, PLAP act, Cdc25B block, DUSP1 inh)
Cc1cccc(N2C(=O)NC(=O)C(=Cc3ccco3)C2=O)c1	none (no result: TNAP act DEA, Hsp90 block, PLAP act, Cdc25B block, DUSP1 inh)
C[C@H]1CCC[C@H](O)CCCCCc2cc(O)cc(O)c2C(=O)O1	Hsp90 block 87
COc1ccc(C2=NCC(=O)N(CC(=O)NCc3ccco3)c3sc4c(c32)CCCC4)cc1OC	Cdc25B block 56
CCn1nc(-c2ccccc2)nc2c(=O)n(C)c(=O)nc1-2	HePTP inhibitor inconclusive, Hsp90 block 89, Cdc25B block 101, DUSP1 inh 98 (no result: PLAP act) | Redox 05 DTT 0.73 | Redox H2O2 1DTT 1.6 | Redox H2O2 14
